About 280 (0.082%) of roughly 340,000 compounds were called active. The entries come from a sample that favours actives as a whole. A number with no mark means an inactive call.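 Rule for the calls: active = percent activation above the mean of all tested compounds plus 3 SD (cut at about 19% in these data); inactive = the rest.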
molecular target: cAMP-dependent protein kinase type I-alpha regulatory subunit (Bos taurus) + cAMP-dependent protein kinase catalytic subunit beta (Mus musculus) (UniProt P00514+P68181); test: activators of PKA-R1A holoenzyme, primary screen, biochemical, fluorescence polarization, Cy5-IP20, bovine R1A, mouse PKAc (AID 504707); settings: PKA-R1A dissociation, at 11.4 µM, active compounds read high, scaled: DMSO 0%, 113 µM cGMP 100%;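 note: higher means more PKAc released from R1A so a rise in polarization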

Compared with `COc1cc2ccc(C(C)=O)c(O)c2cc1OC`, `CCOC(=O)c1cnc(SC)nc1Sc1ccc(Cl)cc1Cl` is lower in activation: 4.58% for the first, -0.11% for the second.

First: Cc1csc(SCC(=O)Nc2ccc(C)c(S(=O)(=O)N(C)C)c2)n1
Second: CN(C)c1ccc(NC(=O)CSc2n[nH]c(-c3ccco3)n2)cc1
The activation of the first is lower: -1.19% for the first, 7.46% for the second.

Compared with `CCOC(=O)C=Cc1ccc(C(=O)OCC)[nH]1`, `CCOC(=O)c1nc(-c2ccc3c(c2)OCO3)[nH]c1C` is lower in activation: 1.4% for the first, -2.48% for the second.

First: O=C(NCC(F)(F)F)c1ccc(S(=O)(=O)NCCc2ccc3c(c2)OCCO3)cc1
Second: O=C(NCc1nnnn1-c1ccc(Cl)cc1)c1ccc2c(c1)OCO2
The activation of the first is lower: -0.03% for the first, 4.42% for the second.

First: Cc1cc(C)c2c(=O)n3c(nc2c1)C(CC(C)C)NC(=O)c1cc2ccccc2cc1-3 (stereo not given)
Second: Cc1cc(C)c(C#N)c(SCC(=O)NN2CC(=O)N(c3ccccc3F)CC2=O)n1
The activation of the first is higher: -8.23% for the first, -8.96% for the second.

First: COc1ccc(C(CNC(=O)CSc2ccccc2)N2CCOCC2)cc1 (stereo not given)
Second: CCCNC(=O)C1CC(=O)N(c2ccc(OCc3ccccc3)cc2)C1 (stereo not given)
The activation of the first is lower: -7.96% for the first, 3.3% for the second.

First: Cc1cccc(S(=O)(=O)N(C)C[C@@H]2OCc3cnnn3CCCC(=O)N([C@H](C)CO)C[C@@H]2C)c1
Second: C[C@H]1CN([C@@H](C)CO)C(=O)CCCn2nncc2CO[C@@H]1CN(C)S(=O)(=O)c1cccc(C#N)c1
The activation of the first is higher: 1.99% for the first, -0.38% for the second.

First: CCN(CC)C(=O)C1=C(C)N(Cc2ccc(C(C)(C)C)cc2)C(=O)C(CC(=O)NCc2cccc3ccccc23)C1 (stereo not given)
Second: CCN(CC)C(=O)C1=C(C)N(Cc2ccccc2)C(=O)C(CC(=O)NC(c2ccccc2)c2ccccc2)C1 (stereo not given)
The activation of the first is lower: -15.8% for the first, -7.55% for the second.

Going from `COc1ccc([C@H]2C[C@@H](n3cc(COC(=O)c4ccccc4)nn3)[C@H](O)CN2C(=O)c2cccs2)cc1` to `O[C@@H]1C[C@H](c2ccccc2)N(Cc2cccs2)C[C@H]1n1cc(C2CC2)nn1`, the activation rises from -9.97% to 8.01%.

Compared with `COc1ccc(NS(=O)(=O)c2ccc(NC(=O)c3ccc(N(C)S(C)(=O)=O)cc3)cc2)cc1`, `COc1ccc(C(=O)Nc2ccc(-n3nncc3C(C)(C)C)cc2)cc1` is lower in activation: 9.45% for the first, -6.01% for the second.

First: COn1c(=O)c(=O)n(OC)c2ccccc21
Second: Cc1ccnc(SC2CC(=O)N(c3ccccc3)C2=O)n1 (stereo not given)
The activation of the first is lower: -14.3% for the first, 8.38% for the second.

Compared with `COc1ccc(NC(=O)c2cc(=O)[nH]c3ccccc23)cc1S(=O)(=O)N1CCOCC1`, `Cc1ccc(S(=O)(=O)N2CCOCC2)cc1NC(=O)c1ccncc1` is lower in activation: 3.45% for the first, -4.48% for the second.

Compared with `N#CCCC(C#N)(c1cccnc1)N1CCOCC1` (stereo not given), `CC1=C(C(=O)N2CCOCC2)CC(CC(=O)NCc2cccc3ccccc23)C(=O)N1CCC1=CCCCC1` (stereo not given) is lower in activation: 9.19% for the first, -16.2% for the second.

First: Cn1ncc2c(NNC(=O)Cc3cccc4ccccc34)ncnc21
Second: c1ccc(Cn2nnc3c(NCC4CC4)ncnc32)cc1
The activation of the first is lower: -20.9% for the first, 5.88% for the second.

Compared with `O=C(CNC(=O)N1CC(=O)Nc2ccccc21)Nc1ccc(Br)cc1F`, `Cc1ccc(NC(=O)Cn2sc3ccccc3c2=O)cc1` is higher in activation: -0.99% for the first, 8.53% for the second.

Compared with `CCOc1ccc(C2NC(=S)NC3=C2CCc2ccccc23)cc1` (stereo not given), `CCN(C(=O)C1CCCN(c2nc(-c3ccc(OC)cc3)no2)C1)c1ccc(OC)cc1` (stereo not given) is lower in activation: -2.38% for the first, -6.29% for the second.

First: CCOC(=O)c1cc(-c2sc(NC(=O)c3ccccc3)nc2C)n(-c2ccc(Br)cc2)n1
Second: CCOC(=O)C1CCN(C(=O)c2ccc3c(=O)n4nc(Nc5ccccc5CC)sc4nc3c2)CC1
The activation of the first is higher: 4.25% for the first, -0.99% for the second.

First: C[C@H](CO)N1C[C@H](C)[C@@H](CN(C)C(=O)c2cccc(F)c2)Oc2cc(-c3cncnc3)ccc2S1(=O)=O
Second: C[C@@H]1CN([C@@H](C)CO)S(=O)(=O)c2ccc(-c3ccc(C(=O)N(C)C)cc3)cc2O[C@@H]1CN(C)Cc1ccccc1C(=O)O
The activation of the first is higher: 0.35% for the first, -3.75% for the second.

Going from `O=S1(=O)CCN(C2CCCCCCCCCCC2)CC1` to `CC(=O)N1CCc2cc(S(=O)(=O)NC3CCCCC3)ccc21`, the activation falls from 7.32% to 5.76%.

First: O=C(COc1ccc(S(=O)(=O)N2CCCC2)cc1[N+](=O)[O-])N1CCCCC1
Second: CSCCC1NC(=O)N(CC(=O)Nc2cccc(S(=O)(=O)N3CCCCCC3)c2)C1=O (stereo not given)
The activation of the first is lower: -0.2% for the first, 4.33% for the second.

First: Cc1cccc(N(CC(=O)N2CCCC2)S(C)(=O)=O)c1C
Second: CCCc1ccc(S(=O)(=O)N2CCN(C(=O)c3cc(C)on3)CC2)cc1
The activation of the first is lower: -6.73% for the first, 8.59% for the second.

Compared with `CC1=C(C(=O)Nc2cccc(C(=O)NCC(C)c3ccccc3)c2)SCCO1` (stereo not given), `CN(C)C(CNC(=O)c1cccc(S(=O)(=O)N2CCc3ccccc3C2)c1)c1ccccc1` (stereo not given) is lower in activation: 9.58% for the first, -0.91% for the second.

Compared with `CCOC(=O)c1c(NC(=S)SC)sc(C(=O)N2CCc3ccccc3C2)c1C`, `CCc1noc(C)c1C(=O)OCC(=O)c1ccc(NC(=O)CC(C)C)cc1` is lower in activation: -7.69% for the first, -17.9% for the second.

First: OCC1OC(n2cnc3c(N4CCCC4)ncnc32)C(O)C1O (stereo not given)
Second: CCOC(=O)c1cnn2c(SC)ncnc12
The activation of the first is higher: 2.45% for the first, 1.57% for the second.

First: CC(Sc1ccc(S(=O)(=O)N2CCN(C)CC2)cn1)C(=O)NC1CCCC(C)C1C (stereo not given)
Second: NS(=O)(=O)c1ccc(CNC(=O)c2cc(S(=O)(=O)N3CCOCC3)ccc2N2CCCC2)cc1
The activation of the first is higher: 1.21% for the first, -1.96% for the second.

Compared with `NC1=CC(=O)C(=O)c2cccnc21`, `Cc1cccc(NS(=O)(=O)c2cc(Cl)ccc2Cl)n1` is lower in activation: 0.52% for the first, -4.38% for the second.

First: COc1ccc2c(c1)CCCO[C@]21O[C@H](CCO)C[C@H](O)[C@H]1O
Second: COc1ccc(S(=O)(=O)N2CCC(C(=O)NCCC(=O)NCCc3cccc(F)c3)CC2)cc1
The activation of the first is lower: -17.7% for the first, -4.12% for the second.

Going from `COCOCCn1cc(CN2CCS(=O)(=O)N(Cc3ccc(-c4ccccc4)cc3)C(CC(C)C)C2=O)nn1` (stereo not given) to `CC(C)CC1C(=O)N(Cc2cn(Cc3ccco3)nn2)CCS(=O)(=O)N1Cc1ccc(-c2ccc(Cl)c(Cl)c2)cc1` (stereo not given), the activation falls from -7.1% to -7.28%.

Going from `CCc1cc(C(=O)N(CC)CC(=O)Nc2c(F)cccc2F)sc1C` to `Cc1ccn(CC(=O)NC2CCCN(Cc3ccccc3F)C2)n1` (stereo not given), the activation rises from 2.41% to 3.67%.

First: O=S(=O)(c1ccc(Cl)s1)N1CCC2(CC1)OCCO2
Second: Cc1ccc(CCNC(=O)CN2C(=O)CSc3ccc(S(=O)(=O)N4CCOCC4)cc32)cc1
The activation of the first is higher: -0.53% for the first, -7.23% for the second.

Compared with `Cc1noc(C)c1S(=O)(=O)N(C)C[C@H]1OCCCC[C@@H](C)Oc2ccc(NC(=O)CCCN(C)C)cc2C(=O)N([C@H](C)CO)C[C@@H]1C`, `C[C@H]1CN([C@@H](C)CO)C(=O)CCCn2cc(nn2)CO[C@@H]1CN(C)C(=O)Nc1ccccc1` is lower in activation: -9.82% for the first, -15.3% for the second.

Going from `C[C@@H]1CN([C@H](C)CO)S(=O)(=O)c2ccc(C#CC3CCCCC3)cc2O[C@H]1CN(C)C(=O)Cc1ccncc1` to `CC(C)CC1C(=O)N(Cc2cn(CC3CCCCC3)nn2)CCS(=O)(=O)N1Cc1ccc(-c2ccc(Cl)cc2)cc1` (stereo not given), the activation rises from -5.17% to -4.01%.

Compared with `CC1CCN(C(=O)CSc2nnc(-c3ccco3)n2N)CC1`, `CC1CCC2(CC1)NC(=O)N(CC(=O)NCc1ccco1)C2=O` (stereo not given) is lower in activation: -3.33% for the first, -3.37% for the second.

Going from `CCCCN=C(N)/C(C(=O)OCC)=C(\O)c1ccc(OC)cc1` to `CCCn1nnnc1NCc1ccc(OC)cc1`, the activation falls from -0.11% to -2.85%.

First: CCc1nc2c(=O)[nH]cnc2o1
Second: CCC(C)C1(C2CCCC2)NC(=O)NC1=O (stereo not given)
The activation of the first is higher: 12.2% for the first, -4.54% for the second.

Compared with `COc1ccc(NC(=O)COC(=O)C2COc3ccccc3O2)cc1` (stereo not given), `CCN(c1ccc(NC(=O)COC(=O)CCc2nc3ccccc3n2-c2ccccc2)cc1)C(C)C` is lower in activation: 11.1% for the first, -8.81% for the second.

Going from `O=C(CSc1ccc(Cl)cc1)NC1CC1` to `O=C(COC(=O)c1cccc(Cl)c1Cl)NC1CCCCCC1`, the activation falls from -0.65% to -4.58%.

First: Cc1ccc(S(=O)(=O)NN=C2CC(C)(C)CC(=O)C2(C)C)cc1
Second: Cc1ccccc1OS(=O)(=O)c1cccc([N+](=O)[O-])c1
The activation of the first is lower: -0.8% for the first, 15.6% for the second.

Going from `Cc1ccc([C@H]2N[C@]3(CCCN(Cc4ccccc4)C3=O)[C@H]3C(=O)N(Cc4ccccc4)C(=O)[C@@H]23)cc1` to `O=C1[C@H]2[C@@H](c3ccc(C(F)(F)F)cc3)N[C@]3(CCCN(Cc4ccc(Br)cc4)C3=O)[C@H]2C(=O)N1Cc1ccccc1`, the activation falls from 3.96% to -1.26%.

First: Cn1nnnc1NCc1ccc(Cl)c(Cl)c1
Second: O=C(Nc1cccc(C(=O)O)c1)/C(=C\c1ccccc1)NC(=O)c1ccc(Br)o1
The activation of the first is lower: -9.38% for the first, 3.24% for the second.

Going from `O=[N+]([O-])c1ccc(C(S(=O)(=O)Cc2ccccc2)S(=O)(=O)Cc2ccccc2)cc1` to `O=C(c1ccc(N2CCCC2=O)cc1)N1CCN(c2ccc(C(F)(F)F)cc2[N+](=O)[O-])CC1`, the activation falls from 4.44% to 0.5%.

`CC1=C(C(=O)N2CCOCC2)CC(CC(=O)NCCN2CCOCC2)C(=O)N1CCC1=CCCCC1` (stereo not given) gave an activation of -5.53%.

In the case of `COc1ccc(NC(=O)c2ccc(C#CC(C)(C)O)cc2)cc1`, the activation is reported as 23.1% (active).
`COc1ccc(CNc2nnnn2C)cc1` was tested, and the activation was 19.2% (active).
